# High-throughput results from PubChem.
# Only some compounds are listed: those with a hit (about 8.9% of all), similar ones and a draw of the others.
# KB-V1 cytotox: kills drug-selected multidrug resistant KB-V1 cells; KB-V1 MDR cells viability, CellTiter-Glo, 72 h; Potency, µM (top dose mostly 46.1 µM), most hits filed as cytotoxic; 400,000 compounds, 3.4% hits; AID 1347076; also: potency is read from the fitted curve at half-maximal effect; % is scaled to controls: 0 for no effect and ±100 for the full control effect; nearly all actives have a fitted effect of over 60% in size
#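 KB-V1, DMEM (no phenol red) + 10% FBS; cpd pin-transferred, titration series; 72 h, 37 degrees C; CellTiter-Glo, luminescence. Data normalized, curve-fit.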
# SW480 rerep: DNA re-replication induction in SW480 cells. Potency, µM (doses to about 46.1 µM), without a hit: at the highest dose re-replication activation, hits mostly activators. 340,000 compounds, 1.8% hits. AID 624297. SW480 DNA re-replication, Hoechst DNA content imaging, 48 h; also: potency is read from the fitted curve at half-maximal effect; % of control where 0% means no effect; nearly all actives have a fitted effect of over 55% in size
#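 DNA re-replication was detected as more nuclei of elevated Hoechst intensity after 48 hr exposure to compound (23 nL pinned per well of 250 cells).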
# MCF10A rereplic: induces DNA re-replication in MCF 10a normal breast cells; MCF 10A DNA re-replication, Hoechst nuclear intensity, 48 h; Potency, µM (doses to about 46.1 µM), for inactives: top-dose activity, positive = re-replication, hits mostly activators; 350,000 compounds, 2.9% hits; also: potency is read from the fitted curve at half-maximal effect; % of control where 0% means no effect; nearly all actives have a fitted effect of over 50% in size
# KB-3-1 tox: kills parental KB-3-1 adenocarcinoma cells; KB-3-1 viability, CellTiter-Glo ATP luminescence, 72 h; Potency, µM (doses to about 46.1 µM), usual class: cytotoxic; 400,000 compounds, 1.4% hits; AID 1347075; also: potency is read from the fitted curve at half-maximal effect; % is scaled to controls: 0 for no effect and ±100 for the full control effect; nearly all actives have a fitted effect of over 60% in size
#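 KB-3-1 parental drug-naive adenocarcinoma cells in DMEM/10% FBS, incubated 72 h at 37 C with pin-transferred compounds across a concentration series. Viability by CellTiter-Glo luminescence; concentration-response curves fitted after normalization.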
# D3 antag: antagonists of human D3 dopamine receptor; P35462; D3R cells, DiscoveRx beta-arrestin luminescence, antagonist mode; active compounds read low; max response, negative = inhibition, %; 360,000 compounds, 2.5% hits; AID 652054; in the data active = max response below about -50%; inconclusive = no clear call, values can overlap the other calls; also: % is scaled to controls: 0 for no effect and ±100 for the full control effect
# Target sequence (P35462 whole entry, looked up): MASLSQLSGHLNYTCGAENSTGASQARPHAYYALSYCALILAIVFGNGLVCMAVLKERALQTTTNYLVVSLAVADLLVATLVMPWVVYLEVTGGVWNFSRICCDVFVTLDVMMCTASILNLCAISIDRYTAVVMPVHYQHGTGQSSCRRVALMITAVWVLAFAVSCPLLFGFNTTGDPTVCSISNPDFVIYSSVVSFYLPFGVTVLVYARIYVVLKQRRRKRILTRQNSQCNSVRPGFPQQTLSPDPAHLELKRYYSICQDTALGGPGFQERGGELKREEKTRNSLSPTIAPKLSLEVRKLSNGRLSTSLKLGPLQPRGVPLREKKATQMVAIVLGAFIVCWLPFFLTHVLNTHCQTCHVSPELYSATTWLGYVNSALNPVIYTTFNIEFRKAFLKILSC
#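 Cells expressing the human receptor were seeded at 1500 cells/well, incubated overnight at 37 degrees C in 5% CO2, then exposed to library compounds with dopamine controls for 90 minutes at 37 degrees C before luminescent detection.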
# DRD3 agonist: D3 dopamine receptor (human) agonism; D3R DiscoveRx beta-arrestin cells, luminescence, 90 min; 410,000 compounds, 0.58% hits; P35462; max activation, %; AID 652048; in the data active = max activation above about 30%; also: 0% is about no effect
#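 Agonist-mode cell screen: cells plated at 1500/well and incubated overnight at 37 °C, then exposed to library compounds for 90 min at 37 °C. Detection reagent was added for 30–60 min at room temperature, and luminescence was read.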
# * marks the source's active call; other numbers are inactive results; i = inactive; ? = inconclusive; / = not tested or not shown. Unless noted, calls follow the shape of the dose curve; as a rule, active = well fitted curve in the direction sought with a large enough effect; inconclusive = small, poorly fitted or top-dose-only effect, or another doubt; inactive = no such curve, though single readings can be large; an effect the other way counts as inactive or inconclusive.
SMILES,KB-V1 cytotox,SW480 rerep,MCF10A rereplic,KB-3-1 tox,D3 antag,DRD3 agonist
CCCc1c(-c2cccc(Cl)c2)ncn1CCc1ccccc1OC,15µM*,/,/,?,12,0
COC(=O)c1ccccc1NC(=O)c1c(NC(=O)c2ccco2)sc2c1CCC(C(C)(C)C)C2 (configuration not stated),i,/,/,i,/,-15
Cc1ccccc1N1C(=O)c2sc3nc4c(c(=O)n3c2C1=O)CCC4,i,?,?,?,-57*,-3
O=C(/C(=C(\[O-])c1ccccc1)[n+]1ccc2ccccc2c1)c1ccc([N+](=O)[O-])cc1,i,-10%,14%,i,-15,-25
COc1cc(C(=O)NC(=S)Nc2ccc(Cl)c(C(=O)O)c2)cc(OC)c1OC,i,-6%,?,i,-89*,-12
COc1cc(C2SC[C@H]3C(=O)N(c4ccccc4)C(=O)N23)cc(OC)c1OC (some centres not stated),i,/,/,i,/,7
COc1ccc(CNC(=O)c2ccc(-n3ccnc3)c3ccoc23)cc1OC,i,/,/,i,-76*,-6
COc1ccc(N2CC(C(=O)N3CCOCC3)CC2=O)cc1 (configuration not stated),i,-8%,-14%,i,2,12
CCOC(=O)N1CCN(Cc2cc(=O)oc3ccc(Cl)cc23)CC1,18µM*,-17%,6%,i,-3,-7
COc1ccccc1CNC(=O)CCNS(=O)(=O)c1ccc2c(c1)CCCC(=O)N2,i,/,/,i,/,-4
CN(CC(=O)Nn1cnnc1)S(=O)(=O)c1ccc(Br)cc1,i,-5%,14%,i,-13,8
Cc1cc(Nc2cccc(Br)c2)n2c(nc3ccccc32)c1C#N,?,/,/,8.2µM*,/,-6
Cc1cccc(NC(=O)c2ccc([N+](=O)[O-])o2)c1C,?,7.3µM*,13µM*,i,13,8
CCc1nc2oc3ccccc3c(=O)c2c(=O)n1-c1ccccc1,15µM*,6%,-4%,i,18,19
Cc1ccc(/C=C/c2onc(C)c2S(=O)(=O)N2CCC(C(=O)Nc3cccc(C#N)c3)CC2)cc1,i,/,/,i,/,-12
CCOC(=O)N=Nc1c2ccccc2c2nc3no[nH]c3nc12,2.9µM*,?,?,1.5µM*,-65*,-18
CCc1ccccc1NC(=O)CN(Cc1ccccc1)S(=O)(=O)c1ccc(Br)cc1,i,/,/,i,/,-1
COc1ccc(NC(=O)CSc2nnc(Cc3cccs3)n2-c2ccc(C)cc2)cc1,i,4%,7%,i,54,81*
COc1cccc(C(=O)/C=C/Nc2ccc(S(=O)(=O)Nc3cccc(C(C)=O)c3)cc2)c1,?,21µM*,10µM*,i,9,12
CCCCCCCCCCCCCCCCCCN(CCCCCCCCCCCCCCCCCC)c1ccccc1,i,/,/,i,/,/
COC(=O)C[C@H]1c2cc(C(F)(F)F)ccc2S(=O)(=O)N1C(C)C,i,/,/,i,/,/
COc1ccc(-c2noc(-c3ccccc3C(=O)NCc3ccco3)n2)cc1OC,3.7µM*,-4%,?,i,42,5
O=c1c2sc3ccccc3c2n(Cc2ccccc2)c(=O)n1CCc1ccccc1,i,/,/,i,/,1
Brc1cc2[nH]cnc2c2ccccc12,i,1%,24%,i,19,46*
CCc1ccc(NC(=O)CSC2=C(C#N)C(c3ccco3)C3=C(CCCC3=O)N2)cc1 (configuration not stated),?,?,18µM*,?,-18,2
SMILES,KB-V1 cytotox,SW480 rerep,MCF10A rereplic,KB-3-1 tox,D3 antag,DRD3 agonist
CC(=NNC(=O)c1cccc(S(=O)(=O)N2CCOCC2)c1)c1ccccc1,i,?,-14%,i,18,-1
O=C(O)c1ccc(N/N=C/C2=C(N3CCOCC3)C(=C\c3ccccc3)/CC2)cc1,i,18µM*,?,i,0,-1
CCc1nc(N2CCN(C(=O)c3ccco3)CC2)c2oc3ccccc3c2n1,21µM*,12µM*,?,i,17,13
O=S(=O)(NCc1nc2cccnc2n1Cc1ccc(F)cc1)c1ccc(Cl)s1,/,/,/,/,/,6
COc1ccc(-c2cn[nH]c2-c2ccc(OCc3ccccc3)cc2O)cc1OC,?,?,?,?,-15,11
CCCCC1(CC(=O)OCC)C(=O)N(c2ccccc2)N(c2ccccc2)C1=O,4.6µM*,17%,6%,i,-17,5
CCSc1oc(-c2ccco2)nc1S(=O)(=O)c1ccc(Br)cc1,i,/,/,i,/,-20
O=C(c1ccc2ccccc2c1)N1CCCC1,i,-15%,-5%,i,-9,6
CN1CCN(C(=O)NC2CCCCC2)CC1,i,-7%,1%,i,-54*,-1
CCOC(=O)c1c(NC(=O)c2cc(=O)c3cc(Cl)ccc3o2)sc(C)c1C,i,/,/,i,/,1
Cc1nn(C)c(C(=O)Nc2ccn(Cc3ccccc3F)n2)c1[N+](=O)[O-],26µM*,-1%,6%,i,-4,3
COc1cc2c(cc1OC)C1(Nc3c-2c(-c2ccccc2)nn3-c2ccccc2)C(=O)Nc2ccccc21 (configuration not stated),?,5.2µM*,?,?,-9,3
CCc1nc2oc3ccccc3c(=O)c2c(=O)n1-c1ccc(C)cc1,i,-10%,2%,i,4,16
CCc1ccc(NC(=O)Cn2c(=O)n(Cc3nc(C)no3)c(=O)c3cc4c(cc32)OCO4)cc1,/,/,/,/,/,-9
COc1ccc(OCCOc2ccc(N(C)S(=O)(=O)c3ccccc3)cc2)cc1,i,3%,11%,i,-11,3
O=C(Cc1csc(N2CCOCC2)n1)N/N=C/c1ccc(O)c(O)c1O,i,-9%,-1%,?,-57*,-13
CC1Cc2cc(S(=O)(=O)CCC(=O)NCc3ccccc3Cl)ccc2N1C(=O)C1CC1 (configuration not stated),/,/,/,/,/,2
COc1cccc(NC(=O)[C@@H]2CCC(=O)N2C2OC(=O)c3ccccc32)c1 (some centres not stated),i,3%,-12%,i,-20,5
O=C1N/C(=N\N=C\c2cccnc2)SC1Cc1ccc(SC(F)F)cc1 (configuration not stated),4.1µM*,25%,?,?,0,-4
